# Reference: PubChem BioAssay (NCI)
# This is part of a sample that, as a whole, favours compounds with a hit. Of some 83,000 tested, about 20% had one in any assay.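 Compound tested at a single concentration for 48 hours in 96-well plates; a percent growth value below 10 was scored as active.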 A number with no mark means an inactive call. Active and inactive are the calls of the source.
# System: RXF 393 renal
# Assay: NCI-60 one-dose screen, 48 h (100 = growth as untreated, 0 = no growth, -100 = all killed)
# Details: 10 µM unless noted
row,SMILES,growth
1,CCCCNC(=O)Oc1ccc(/C(=C(/C)Cc2ccc(OC)cc2)c2ccc(OCCN(CC)CC)cc2)cc1,81.7%
2,Cc1nc2sc(C(=O)Nc3cccc(Br)c3)c(N)c2cc1C(O)c1ccccc1 (stereo not given),28.2%
3,CCn1cc(C(=O)O)c(=O)c2cc(F)c(N3CCN(CC(=O)Nc4ccc(S(=O)(=O)Nc5nccc(C)n5)cc4)C(C)C3)c(F)c21 (stereo not given),99%
4,C#CCOc1ccc2ncnc(Nc3ccc(NC(=O)C=C)cc3)c2c1,-80.6% (active)
5,Nc1ncnc2c1C(c1ccc(Br)cc1)c1sc3c(F)cccc3c1O2 (stereo not given),104%
6,N#Cc1nc(-c2ccc(Cl)cc2)oc1S(=O)(=O)N1CCN(c2ccc(F)cc2)CC1,109%
7,CCn1c(SCC(=O)N/N=C(\C)c2ccc(Cl)cc2)nc2c1c(=O)n(C)c(=O)n2C,106%
8,Cc1ccc(C2=Nc3c(N)ncnc3NC(c3cccc(Nc4ccnc5cc(C(F)(F)F)ccc45)c3)C2)cc1 (stereo not given),0.783% (active)
9,CCCCCCCCCCCCCCCCCCOc1ccccc1CC(=O)OCC[N+](C)(C)C,-54% (active)
10,CC(C)C1=NOC(=O)C1=Cc1cn(-c2ccccc2)nc1-c1ccc(F)cc1,82.2%
11,O=C(NNC(=O)c1ccc(NC(=O)c2ccccn2)cc1)Nc1ccc([N+](=O)[O-])cc1,99.9%
12,CSc1nc2ccccc2cc1/C=C1/C=C(c2ccccc2)NC1=O,84.6%
13,CC(C)c1ccc(-n2c(=S)[nH]c3sc4cc(O)ccc4c3c2=O)cc1,91.2%
14,C=C1C(=O)O[C@H]2[C@H]1CC/C(COC(=O)c1cc3ccccc3s1)=C\CC[C@@]1(C)O[C@@H]21,-88.8% (active)
15,COc1ccc(OC)c(/C=N/Nc2ncnc3c2c(C)nn3C)c1,96.9%
16,NC(=O)c1ccc(-c2c3ccccc3cc3c2ccc2ccccc23)cc1,23%
17,NNc1nc(-c2cccnc2)nc2c1sc(=S)n2-c1ccccc1,114%
18,CN(C)CC(C)(C)C(=O)/C=C/c1ccccc1,-77.2% [25 µM] (active)
19,Cc1ccc(Nc2cc(N)nc(N)n2)cc1Cl,97.5%
20,COc1ccc(CNc2c3ccccc3nc3ccccc23)cc1,27.6%

row,SMILES,growth
1,CN(c1cc2ncc(=O)[nH]c2cc1NC(N)=NCc1ccc(Cl)cc1)C1CCCCC1,37.1%
2,Cc1cccc(CNc2c3ccccc3nc3ccccc23)c1,-1.71% (active)
3,Fc1cc2c(cc1Cl)N(c1ncnc3ccc(-c4ccc5n[nH]nc5c4)cc13)CC2,78.7%
4,CC(C)c1ccc(Cc2cnc(NC(=O)c3cc(Br)cs3)s2)cc1,-5.08% (active)
5,O=C1Nc2ccc(C(=O)O)cc2/C1=N/c1nnc(Sc2ccccc2)s1,117%
6,O=C(Nc1nc2ccc(C(=O)N3CCN(/C=C/c4ccccc4)CC3)cc2s1)c1ccc(NCCc2ccccc2)c([N+](=O)[O-])c1,53.2%
7,O=C(c1ccncc1)N1N=C(c2ccc(Cl)cc2)C[C@H]1c1cn(-c2ccccc2)nc1-c1ccccc1,87.6%
8,CCc1ccc(CCCC(=O)O)cc1,112%
9,CSc1nc2ccccc2cc1/C=[N+](\[O-])c1ccccc1,83.8%
10,NC(=O)CSc1oc(-c2ccccc2)nc1S(=O)(=O)c1ccc(Br)cc1,46.5%
11,N#CC1=C(N)Oc2c(c(=O)[nH]c3ccc(Cl)cc23)C12C(=O)c1ccccc1C2=O,101%
12,CC/C(=C(/c1ccc(Cl)cc1)c1ccc(OCCN2CCCCC2)cc1)c1ccc(OC)cc1,47.9%
13,NC(Cc1ccc(O)c([N+](=O)[O-])c1)C(=O)O (stereo not given),108%
14,Nc1c(C(=O)Nc2ccncc2)sc2nc3c(cc12)C(O)CCC3 (stereo not given),107%
15,COc1ccc(NC2=C(I)C(=O)c3ncccc3C2=O)cc1,33%
16,CCOc1ccc(NC(=O)CSc2oc(-c3ccccc3)nc2S(=O)(=O)c2ccc(C)cc2)cc1,62.1%
17,O=S(=O)(Nc1cc(F)cc(Cl)c1)c1ccc(-c2cnc(C3CC3)o2)cc1,14.8%
18,CC1(C)COB(OCC(C)(C)COB2OCC(C)(C)CO2)OC1,123%
19,O=C(Nc1ccccc1O)c1ccc(CNC(=O)c2sccc2Nc2ccnc(C(F)(F)F)c2)cc1,47.9%
20,CCC(C)N(CCNc1cc(OC)cc2cccnc12)CC(C)C (stereo not given),122%
